In PubChem BioAssay (NCATS):
Inconclusive results are not listed. Active and inactive are the calls of the source. Calls follow the shape of the dose curve; as a rule, active = well fitted curve in the direction sought with a large enough effect in the signal ratio; inconclusive = small, poorly fitted or top-dose-only effect, or a change in a side signal; inactive = no such curve, though single readings can be large or run the other way; the % refers to the signal ratio.

target: Tumor necrosis factor (Homo sapiens) (UniProt P01375); test: qHTS assay to identify small molecules that stimulate Tumor Necrosis Factor-alpha (TNF-alpha) secretion (AID 651757); conditions: Human cells, HTRF 665/615 ratio; series mostly up to 92.2 µM; activation (TNF-alpha secretion): at the top concentration; as to activation (TNF-alpha secretion): 0% is about no effect
Sequence (P01375 whole entry, looked up): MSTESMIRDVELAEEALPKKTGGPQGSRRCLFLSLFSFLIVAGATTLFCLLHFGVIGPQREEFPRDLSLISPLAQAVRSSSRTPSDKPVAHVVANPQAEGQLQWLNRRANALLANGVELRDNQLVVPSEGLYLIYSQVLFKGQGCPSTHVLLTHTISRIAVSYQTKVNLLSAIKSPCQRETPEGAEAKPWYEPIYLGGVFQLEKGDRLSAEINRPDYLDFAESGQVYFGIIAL
Source text: National Center for Advancing Translational Sciences [NCATS]
NIH Chemical Genomics Center [NCGC]
National Institutes of Environmental Health Sciences [NIEHS]
National Toxicology Program [NTP]
Tumor Necrosis Factor-alpha (TNF-alpha), a secreted cytokine, plays an important role in inflammatory diseases and immune disorders. TNF-alpha, a 17 kDa cytokine, is mainly secreted by activated macrophages and monocytes in response to several inflammatory and immunological stimuli. To study the effect of environmental chemicals on TNF-alpha secretion, a homogeneous TNF-alpha assay was developed using Time Resolved fluorescence (HTRF) technology based on Time Resolved Fluorescent Resonance Energy Transfer (TR-FRET) (Leister et al., Current Chemical Genomics, 5:21-29, 2011). This assay allows measuring TNF-alpha secreted from the cells in a 1536-well plate format.
THP-1 cells were dispensed at 3000 cells/5ul/well in 1536-well white solid plates. After addition of 23 nl of compound, positive controls and DMSO only, the assay plates were incubated at 37 C for 17 hrs, followed by addition of 5 uLof mixture of cryptate labeled and XL665 labeled anti-TNF-alpha antibodies. After the assay plates were incubated at room temperature for 3 hr, the plates were measured by an EnVision plate reader.
Potency is read from the fitted curve at half-maximal effect.

Question: For `CCCCOC(=O)COc1ccc(Cl)cc1Cl`, which “activation (TNF-alpha secretion)” value is on record?
Answer: 1.61% (inactive)

Question: Which “activation (TNF-alpha secretion)” value does the source give for `CC(=O)OC1CC(C)OC(C)O1` (stereo not given) here?
Answer: 0.0592% (inactive)

Question: For `C=CC(C)(O)CCCC(C)CCCC(C)CCCC(C)C` (stereo not given), which “activation (TNF-alpha secretion)” value is on record?
Answer: 0.527% (inactive)

Question: With `O=C(OCc1ccccc1)c1ccccc1O` as the compound, how does the “activation (TNF-alpha secretion)” value read?
Answer: 0.506% (inactive)

Question: How did the “activation (TNF-alpha secretion)” value turn out when `c1ccc(COCc2ccccc2)cc1` was run?
Answer: -0.596% (inactive)

Question: How did the “activation (TNF-alpha secretion)” value turn out when `S=C(NC1CCCCC1)NC1CCCCC1` was run?
Answer: -0.0166% (inactive)

Question: Which “activation (TNF-alpha secretion)” value does the source give for `Clc1nc2ccccc2nc1Cl` here?
Answer: 1.57% (inactive)

Question: Which “activation (TNF-alpha secretion)” value does the source give for `O=[N+]([O-])c1ccccc1Nc1ccccc1` here?
Answer: -0.435% (inactive)

Question: `C1CCCNCC1` was tested. Which “activation (TNF-alpha secretion)” value did it give?
Answer: 0.718% (inactive)

Question: How did the “activation (TNF-alpha secretion)” value turn out when `c1c[nH]cn1` was run?
Answer: -0.491% (inactive)

Question: How did the “activation (TNF-alpha secretion)” value turn out when `C/C=C1/C(=O)C[C@H]2[C@@H]3CCC4=CC(=O)CC[C@]4(C)[C@H]3CC[C@]12C` was run?
Answer: 0.0053% (inactive)

Question: Which “activation (TNF-alpha secretion)” value does the source give for `CC(=O)Nc1cccc(C)c1` here?
Answer: 0.0074% (inactive)

Question: `O=C(O)c1cc(N=Nc2ccc([N+](=O)[O-])cc2)ccc1O` was tested. Which “activation (TNF-alpha secretion)” value did it give?
Answer: -0.0928% (inactive)

Question: Which “activation (TNF-alpha secretion)” value does the source give for `C=C(C#N)C(=O)OCC` here?
Answer: -1.01% (inactive)

Question: With `Cc1cc(=O)oc2cc(O)cc(O)c12` as the compound, how does the Potency read?
Answer: 7.5 µM (active)

Question: With `C[C@@H]1CC2(OC(O)[C@]3(C)O[C@H]23)O[C@H]2C[C@@]3(C)[C@@H]4CC[C@H]5C(C)(C)C(O[C@@H]6OC[C@@H](O)[C@H](O)[C@H]6O)CC[C@@]56C[C@@]46CC[C@]3(C)[C@@H]12` (stereo not given in full) as the compound, how does the “activation (TNF-alpha secretion)” value read?
Answer: -0.246% (inactive)

Question: `c1ccc(SCCSc2ccccc2)cc1` was tested. Which “activation (TNF-alpha secretion)” value did it give?
Answer: 0.661% (inactive)

Question: With `O=C1c2ccccc2C(=O)C1(O)O` as the compound, how does the “activation (TNF-alpha secretion)” value read?
Answer: 0.612% (inactive)

Question: For `CCCCCCCCC1CO1` (stereo not given), which “activation (TNF-alpha secretion)” value is on record?
Answer: 0.219% (inactive)

Question: How did the “activation (TNF-alpha secretion)” value turn out when `CCCCCCCCOc1ccc(C(=O)O)cc1` was run?
Answer: 0.166% (inactive)

Question: How did the “activation (TNF-alpha secretion)” value turn out when `CCOC(=O)C1OC1c1ccccc1` (stereo not given) was run?
Answer: -0.169% (inactive)

Question: `CC(=O)OC(C(=O)c1ccccc1)c1ccccc1` (stereo not given) was tested. Which “activation (TNF-alpha secretion)” value did it give?
Answer: 0.319% (inactive)

Question: For `Cc1ccccc1OCC1CO1` (stereo not given), which “activation (TNF-alpha secretion)” value is on record?
Answer: 0.0586% (inactive)

Question: Which “activation (TNF-alpha secretion)” value does the source give for `Brc1cc(Oc2cc(Br)c(Br)c(Br)c2Br)c(Br)c(Br)c1Br` here?
Answer: 1.63% (inactive)

Question: Which “activation (TNF-alpha secretion)” value does the source give for `Brc1cc(Br)c(Oc2cc(Br)c(Br)cc2Br)cc1Br` here?
Answer: 0.674% (inactive)

Question: `Oc1ccc2c(c1)OCO2` was tested. Which “activation (TNF-alpha secretion)” value did it give?
Answer: 0.839% (inactive)

Question: Which “activation (TNF-alpha secretion)” value does the source give for `Cc1ccc(N)cc1[N+](=O)[O-]` here?
Answer: -0.22% (inactive)

Question: How did the “activation (TNF-alpha secretion)” value turn out when `O=C(O)c1ccc([N+](=O)[O-])cc1` was run?
Answer: 0.0085% (inactive)

Question: `CCC(Cl)CC(Cl)C(Cl)C(Cl)C(Cl)C(C)Cl` (stereo not given) was tested. Which “activation (TNF-alpha secretion)” value did it give?
Answer: 0.572% (inactive)

Question: `Cc1ccc(C(=O)O)cc1[N+](=O)[O-]` was tested. Which “activation (TNF-alpha secretion)” value did it give?
Answer: 0.807% (inactive)

Question: With `Brc1ccc(-c2ccccc2)cc1` as the compound, how does the “activation (TNF-alpha secretion)” value read?
Answer: -0.0066% (inactive)

Question: With `Cc1ccc2ccc3cccc4ccc1c2c34` as the compound, how does the “activation (TNF-alpha secretion)” value read?
Answer: 2.56% (inactive)

Question: With `NC(=O)c1ccc([N+](=O)[O-])cc1` as the compound, how does the “activation (TNF-alpha secretion)” value read?
Answer: 0.0955% (inactive)

Question: How did the “activation (TNF-alpha secretion)” value turn out when `CC(=O)CC(=O)Nc1ccccc1` was run?
Answer: 0.232% (inactive)

Question: For `CCCC(=O)OC(=O)CCC`, which “activation (TNF-alpha secretion)” value is on record?
Answer: 0.151% (inactive)

Question: For `CCCCC(CC)COCCCN` (stereo not given), which “activation (TNF-alpha secretion)” value is on record?
Answer: 0.394% (inactive)

Question: For `C=Cc1cccc(C)c1`, which “activation (TNF-alpha secretion)” value is on record?
Answer: 0.169% (inactive)

Question: With `c1ccc(Nc2cccc3ccccc23)cc1` as the compound, how does the “activation (TNF-alpha secretion)” value read?
Answer: 1.79% (inactive)

Question: `CCc1ccc(C(c2ccc(CC)cc2)C(Cl)Cl)cc1` was tested. Which “activation (TNF-alpha secretion)” value did it give?
Answer: 0.331% (inactive)

Question: With `C=CC(=O)OCCCCCCOC(=O)C=C` as the compound, how does the “activation (TNF-alpha secretion)” value read?
Answer: 0.562% (inactive)
